This note sets out measurements from PubChem BioAssay (Tox21).

The structures appear in SMILES notation. Calls of active or inactive are those of the source. Calls come from the whole dose curve.
% is set by controls: 0 for no effect and ±100 for the full control effect.

In the experiment the target is Muscarinic acetylcholine receptor M1 (Homo sapiens) (UniProt P11229). Description: Cholinergic receptor muscarinic 1 (CHRM1) small molecule agonists, cell-based qHTS assay (AID 1963589). Note: nearly all actives have a fitted effect of over 35% in size. The following applies: CHRM1-CHO cells, agonist mode, calcium flux fluorescence; series mostly up to 76.8 µM; activation: at the top concentration. An excerpt: National Center for Advancing Translational Sciences [NCATS]
Sequence of Muscarinic acetylcholine receptor M1 (Homo sapiens) (P11229 whole entry, looked up): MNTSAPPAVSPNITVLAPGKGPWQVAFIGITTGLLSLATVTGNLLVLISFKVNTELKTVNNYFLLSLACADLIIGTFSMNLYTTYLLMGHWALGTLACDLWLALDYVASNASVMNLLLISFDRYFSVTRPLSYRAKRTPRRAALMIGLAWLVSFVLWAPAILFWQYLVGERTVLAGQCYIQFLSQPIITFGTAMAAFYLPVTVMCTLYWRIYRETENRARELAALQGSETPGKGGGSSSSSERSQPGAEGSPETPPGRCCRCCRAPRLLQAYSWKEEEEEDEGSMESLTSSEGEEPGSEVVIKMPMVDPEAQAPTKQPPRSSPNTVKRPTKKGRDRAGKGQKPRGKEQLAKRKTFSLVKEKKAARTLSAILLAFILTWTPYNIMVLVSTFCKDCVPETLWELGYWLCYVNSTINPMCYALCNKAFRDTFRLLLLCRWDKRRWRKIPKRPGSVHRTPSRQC
Division of Preclinical Innovation [DPI]
U.S. Environmental Protection Agency [EPA]
National Institutes of Environmental Health Sciences [NIEHS]
National Toxicology Program [NTP]
U.S. Food and Drug Administration [FDA]
The CHRM1 is a muscarinic receptor. This receptor plays a crucial role in learning and memory processes and has long been identified as a promising therapeutic target for the improvement of cognitive decline in Alzheimer's disease (AD). The CHRM1-CHO cell line stably expressing human muscarinic acetylcholine receptor M1 (CHRM1) can be used for screening agonists and antagonists of interactions between CHRM1 and its ligands. The CHRM1-CHO Calcium Flux Assay is a homogeneous fluorescence-based assay for detecting the intracellular calcium level using FDSS kinetic plate reader system.
CHRM1-CHO cells were dispensed at 1000 cells/3uL/well in 1536-well black-clear bottom plates using a Multidrop Dispenser. After the assay plates were incubated at a 37 C/5% CO2 incubator for 18 h, 3 uL of Dye Loading Buffer was transferred to the assay plate by a Flying Reagent Dispenser. The assay plates were incubated at 37 C for 1h. For agonist mode, 23 nL of compounds dissolved in DMSO, positive controls or DMSO only was transferred to the assay plate by a pin tool. […] Each test compound was measured at 15 concentrations in three independent runs.
Turning to `CCOC(=O)NCCOc1ccc(Oc2ccccc2)cc1`, the “activation” value was 0.359% (inactive).

As for `S=C(S)NCCNC(=S)S`, the “activation” value is -0.218% (inactive).

Take `CCCCCCCCCCCCCOC(=O)CCSCCC(=O)OCCCCCCCCCCCCC`: the activation is -0.105% [at 15.8 µM] (inactive).

In the case of `CCOc1ccc(O)cc1`, the “activation” value is -0.205% (inactive).

In the case of `CC1CC(=O)NN=C1c1ccc(NCC(C)(C)NCC(O)COc2cc(Cl)ccc2C#N)cc1` (stereo not given), the “activation” value was -0.0841% [at 35.3 µM] (inactive).

In the case of `Cc1ccc(C(=O)O)cc1[N+](=O)[O-]`, the “activation” value is 0.221% (inactive).

As for `O=C1CCCC(=O)O1`, the “activation” value was 17.5% (inactive).

For the compound `COC(=O)[C@H]1[C@H]2C[C@@H]3c4[nH]c5cc(OC)ccc5c4CCN3C[C@H]2C[C@@H](OC(=O)/C=C/c2ccc(O)c(OC)c2)[C@@H]1OC`, the “activation” value is 0% [at 35.3 µM] (inactive).

As to `CC(C)(C)C(=O)c1ccccc1`, the “activation” value was 3.02% (inactive).

As for `CCCCCCCCCCCCOCCOS(=O)(=O)O`, the “activation” value was -0.402% (inactive).

As for `CCCCO`, the “activation” value was 0.901% (inactive).

For `O=c1[nH]c2ccc(S(=O)CCN3CCC(Cc4ccc(F)cc4)CC3)cc2o1` (stereo not given), the “activation” value was 0.0063% (inactive).

For `CC(C)(C)c1ccc(-c2ccc(C(C)(C)C)cc2)cc1`, the “activation” value is 0.242% (inactive).

Regarding `CCOc1ccc2nc3cc(N)ccc3c(N)c2c1`, the “activation” value was -0.285% [at 35.3 µM] (inactive).

Consider `O=CO`, for which the activation was -0.0923% [at 6.97 µM] (inactive).

Turning to `C#Cc1cccc(Nc2ncnc3cc(OCCOC)c(OCCOC)cc23)c1`, the “activation” value is -0.164% [at 35.3 µM] (inactive).

Consider `CC(=O)OCC(=O)[C@H]1CC[C@H]2[C@@H]3CCC4=CC(=O)CC[C@]4(C)[C@H]3CC[C@]12C`, for which the “activation” value is 1.23% [at 35.3 µM] (inactive).

Regarding `CCCCNCC`, the “activation” value was -0.857% (inactive).

As to `CC(C)(C)C1CCCCC1=O` (stereo not given), the “activation” value is 13.1% (inactive).

In the case of `CCCCCC`, the “activation” value is 0.0309% (inactive).

On to `CC(=O)CCc1ccc(OC(C)=O)cc1`, for which the “activation” value was 0.0292% (inactive).

As to `O=Cc1cc(O)ccc1Br`, the “activation” value is 3.38% (inactive).

As to `O=C1[C@@H]2[C@H]3CC[C@H](C3)[C@@H]2C(=O)N1CCCCN1CCN(c2ncccn2)CC1`, the “activation” value was -0.308% [at 35.3 µM] (inactive).

With `CCN(CC)CCOC(=O)C(c1ccccc1)C1CCCCC1` (stereo not given), the “activation” value is 0.0229% [at 35.3 µM] (inactive).

`CCCCCOC(=O)CCCCC`: the “activation” value was 11.8% (inactive).

`Cc1nc2ccccc2c(=O)o1`: the “activation” value was -0.465% (inactive).

Regarding `CC(C)COC(=O)CCCCC(=O)OCC(C)C`, the “activation” value was 0.689% (inactive).

Take `COP(=O)(OC)OC(c1ccc(Cl)cc1)P(=O)(OC)OC` (stereo not given): the “activation” value was 0.636% [at 35.3 µM] (inactive).

In the case of `c1ccc(-c2ccccn2)nc1`, the “activation” value is -0.0026% (inactive).

Regarding `CCCCC[C@H](O)/C=C/[C@H]1[C@H](O)CC(=O)[C@@H]1C/C=C\CCCC(=O)O`, the “activation” value is 9.17% [at 35.3 µM] (inactive).

Consider `CCC(C)c1cc(C(C)(C)C)c(O)c(C(C)(C)C)c1` (stereo not given), for which the “activation” value is 4.61% (inactive).

With `CC[C@@]1(c2ccccc2)NC(=O)N(C)C1=O`, the “activation” value was -0.362% [at 35.3 µM] (inactive).

Turning to `CCCCCCCC/C=C\CCCCCCCC(=O)OCCO`, the “activation” value is 0.121% (inactive).

For the compound `O=C(CS(=O)Cc1ccco1)NC/C=C\COc1cc(CN2CCCCC2)ccn1` (stereo not given), the “activation” value is -0.364% [at 35.3 µM] (inactive).

For `O=C(O)CCc1nc2ccccc2[nH]1`, the “activation” value was -0.455% [at 35.3 µM] (inactive).

Take `CC(C)COCC(CN(Cc1ccccc1)c1ccccc1)N1CCCC1` (stereo not given): the “activation” value was 6.04% [at 35.3 µM] (inactive).

For the compound `CCCCCCOC(=O)c1ccc(O)cc1`, the Potency result was “inactive”.

Take `C=C(C)C1CCC(C)(O)CC1` (stereo not given): the “activation” value is -0.0294% (inactive).

Consider `O=C(OCC(COC(=O)c1cccnc1)(COC(=O)c1cccnc1)COC(=O)c1cccnc1)c1cccnc1`, for which the “activation” value was -0.704% [at 35.3 µM] (inactive).

For the compound `Sc1nc(S)nc(S)n1`, the “activation” value is -0.138% [at 35.3 µM] (inactive).
